Measured values: PubChem BioAssay
The source made the active and inactive calls.

Columns and labels:
[1] = system: PRMT1 (protein arginine N-methyltransferase 1); test: small molecules binding arginine methyltransferase PRMT1 – biochemical, small-molecule microarray, 635 nm fluorescence, primary screen (AID 1088); conditions: higher = more signal;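 further: binding of Prmt1 protein to compounds spotted on small-molecule microarray slides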
[2] = growth effects on S. cerevisiae YJM789 – YJM789 clinical isolate, OD600, 24 h, basal, primary screen (AID 1089); conditions: higher = more signal, called active from +8 up or from −8 down;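 further: growth of clinical yeast isolate S. cerevisiae YJM 789 seeded 1000 cells per well; test concentration not given here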
[3] = S. pombe growth modifiers, basal conditions – strain 972, OD600, 24 h, no modulator, primary screen (AID 1090);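 further: basal condition with compound alone and no growth modifier present; test concentration not given here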; conditions: S. pombe 972 growth, higher = more signal, called active from +8 up or from −8 down
[4] = budding yeast growth modifiers under rapamycin – strain BY4716, OD600, 96 h, primary screen (AID 1091); further: test concentration not given here; conditions: S. cerevisiae BY4716 + rapamycin, higher = more signal, called active from +8 up or from −8 down
[5] = biological target: Torsin-1A-interacting protein 2 (Homo sapiens) (UniProt Q8NFQ8); test: small molecules binding lysate-expressed LULL1 – cell lysate, human LULL1 lysate, 635/667 nm fluorescence, primary screen (AID 1092); conditions: small-molecule microarray, hLULL1 lysate binding, 635 nm fluorescence; higher = more signal;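 further: probe is lysate of COS7 cells overexpressing human LULL1; score merges per-feature 667 nm fluorescence with signal-to-noise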
[6] = optical density change of DRC41 E. coli – strain DRC41, OD650, 24 h, E. coli filamentation project, primary screen (AID 1093);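 further: MC1000 strain lacking acrAB efflux and sulA so SOS filamentation is blocked; test concentration not given here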; conditions: E. coli DRC41 growth, higher = more signal, called active from +8 up or from −8 down
[7] = probe aLefty2 binding to arrayed compounds – biochemical, biotinylated probe, 635/667 nm fluorescence, primary screen (AID 1094); conditions: small-molecule microarray, higher = more signal;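 further: score merges spot fluorescence near 667 nm with spot signal-to-noise ratio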
[8] = system: Noggin (protein binding on small-molecule microarray); test: small molecules binding Noggin protein – biochemical, 635/667 nm fluorescence, primary screen (AID 1095); conditions: 635 nm fluorescence, higher = more signal;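 further: score merges 667 nm feature fluorescence with signal to noise over triplicate slides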
[9] = biological target: Neurogenic locus notch homolog protein 3 (Homo sapiens) (UniProt Q9UM47); test: small molecules binding NOTCH3 protein – biochemical, 635/667 nm fluorescence, primary screen (AID 1096); conditions: small-molecule microarray, 635 nm fluorescence, higher = more signal
[10] = probe aEGFR binding to arrayed compounds – biochemical, biotinylated probe, 635/667 nm fluorescence, primary screen (AID 1097); conditions: small-molecule microarray, higher = more signal;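 further: probe is a biotinylated anti-EGFR antibody binding compounds printed on slides; score combines fluorescence near 667 nm and signal to noise of each spot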

Torsin-1A-interacting protein 2 (Homo sapiens), sequence (Q8NFQ8 whole entry, looked up): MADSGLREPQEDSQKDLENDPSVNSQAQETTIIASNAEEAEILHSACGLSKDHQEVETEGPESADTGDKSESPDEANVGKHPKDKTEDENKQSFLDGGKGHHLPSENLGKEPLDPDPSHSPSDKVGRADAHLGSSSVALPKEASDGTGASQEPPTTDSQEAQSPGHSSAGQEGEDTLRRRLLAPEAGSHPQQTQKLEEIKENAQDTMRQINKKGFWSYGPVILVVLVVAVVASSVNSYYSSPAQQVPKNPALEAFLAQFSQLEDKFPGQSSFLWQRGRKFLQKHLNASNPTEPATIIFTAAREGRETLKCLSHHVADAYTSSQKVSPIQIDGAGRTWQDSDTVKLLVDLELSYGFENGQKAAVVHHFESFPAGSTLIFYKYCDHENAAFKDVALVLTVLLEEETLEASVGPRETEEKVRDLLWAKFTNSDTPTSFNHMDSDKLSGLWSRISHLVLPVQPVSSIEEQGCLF
Neurogenic locus notch homolog protein 3 (Homo sapiens), sequence (Q9UM47 whole entry, looked up): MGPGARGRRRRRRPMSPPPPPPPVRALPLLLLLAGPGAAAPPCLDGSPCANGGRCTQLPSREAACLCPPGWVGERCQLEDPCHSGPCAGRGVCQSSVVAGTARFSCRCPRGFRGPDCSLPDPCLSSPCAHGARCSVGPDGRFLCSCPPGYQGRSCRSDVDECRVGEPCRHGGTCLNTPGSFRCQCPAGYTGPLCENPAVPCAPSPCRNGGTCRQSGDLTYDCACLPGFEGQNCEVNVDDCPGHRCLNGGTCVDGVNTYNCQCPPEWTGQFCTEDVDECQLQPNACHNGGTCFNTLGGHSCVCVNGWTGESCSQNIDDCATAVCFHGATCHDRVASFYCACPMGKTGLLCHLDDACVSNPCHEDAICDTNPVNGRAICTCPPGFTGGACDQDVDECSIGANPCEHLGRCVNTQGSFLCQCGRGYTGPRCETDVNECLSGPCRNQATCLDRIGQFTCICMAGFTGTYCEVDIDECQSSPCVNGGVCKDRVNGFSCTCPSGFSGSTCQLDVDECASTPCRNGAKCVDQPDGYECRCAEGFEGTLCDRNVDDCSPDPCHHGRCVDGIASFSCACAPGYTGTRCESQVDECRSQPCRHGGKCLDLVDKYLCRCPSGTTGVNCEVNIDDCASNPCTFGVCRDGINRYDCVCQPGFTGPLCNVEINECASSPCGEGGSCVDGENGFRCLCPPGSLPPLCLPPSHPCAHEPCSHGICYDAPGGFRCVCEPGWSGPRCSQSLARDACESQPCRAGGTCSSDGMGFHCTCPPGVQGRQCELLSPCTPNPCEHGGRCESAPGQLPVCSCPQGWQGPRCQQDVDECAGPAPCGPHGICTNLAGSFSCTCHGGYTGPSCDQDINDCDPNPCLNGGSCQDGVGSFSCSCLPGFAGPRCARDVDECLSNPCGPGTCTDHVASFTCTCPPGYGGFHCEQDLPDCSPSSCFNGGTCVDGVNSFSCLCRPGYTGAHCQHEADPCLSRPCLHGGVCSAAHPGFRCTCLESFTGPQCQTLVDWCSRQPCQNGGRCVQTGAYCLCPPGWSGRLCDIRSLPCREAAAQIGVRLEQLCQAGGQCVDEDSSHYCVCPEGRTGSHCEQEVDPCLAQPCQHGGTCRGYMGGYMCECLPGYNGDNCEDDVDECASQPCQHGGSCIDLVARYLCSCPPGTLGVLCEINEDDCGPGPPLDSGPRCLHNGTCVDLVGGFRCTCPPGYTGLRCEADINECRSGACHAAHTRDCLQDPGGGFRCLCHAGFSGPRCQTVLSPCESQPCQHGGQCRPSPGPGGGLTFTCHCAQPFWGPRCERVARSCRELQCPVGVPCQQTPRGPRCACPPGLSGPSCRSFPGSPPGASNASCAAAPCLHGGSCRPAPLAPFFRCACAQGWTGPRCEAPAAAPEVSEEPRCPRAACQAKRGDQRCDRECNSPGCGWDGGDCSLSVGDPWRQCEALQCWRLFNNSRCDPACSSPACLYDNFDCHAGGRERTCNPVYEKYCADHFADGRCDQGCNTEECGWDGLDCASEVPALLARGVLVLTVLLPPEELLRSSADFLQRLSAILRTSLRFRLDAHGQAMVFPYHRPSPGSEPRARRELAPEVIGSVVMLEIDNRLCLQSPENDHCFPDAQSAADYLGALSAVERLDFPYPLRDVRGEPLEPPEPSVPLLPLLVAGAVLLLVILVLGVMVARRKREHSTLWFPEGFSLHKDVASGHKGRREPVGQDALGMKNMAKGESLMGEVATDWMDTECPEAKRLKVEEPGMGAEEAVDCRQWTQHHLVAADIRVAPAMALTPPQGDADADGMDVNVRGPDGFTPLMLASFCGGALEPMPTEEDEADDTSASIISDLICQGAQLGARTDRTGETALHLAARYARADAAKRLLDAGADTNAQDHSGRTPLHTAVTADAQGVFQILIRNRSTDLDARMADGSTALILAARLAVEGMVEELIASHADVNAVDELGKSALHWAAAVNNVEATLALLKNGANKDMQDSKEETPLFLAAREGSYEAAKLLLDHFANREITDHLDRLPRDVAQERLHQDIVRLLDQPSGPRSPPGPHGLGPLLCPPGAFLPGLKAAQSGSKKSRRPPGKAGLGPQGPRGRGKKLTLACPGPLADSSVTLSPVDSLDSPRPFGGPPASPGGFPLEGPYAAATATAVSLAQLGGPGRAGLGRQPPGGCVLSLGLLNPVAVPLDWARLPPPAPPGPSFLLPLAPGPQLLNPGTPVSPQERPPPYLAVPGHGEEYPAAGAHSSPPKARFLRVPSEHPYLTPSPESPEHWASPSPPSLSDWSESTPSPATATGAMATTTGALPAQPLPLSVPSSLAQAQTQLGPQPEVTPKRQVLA

Structure (SMILES) | composite z-score [1] | z-score [2] | z-score [3] | z-score [4] | composite z-score [5] | z-score [6] | composite z-score [7] | composite z-score [8] | composite z-score [9] | composite z-score [10]
O=C(C1N=C(c2ccc(OCCCO)cc2)N(c2ccccc2)O1)N1CCCCC1 (stereo not given) | 1.54 | -0.537 (inactive) | -0.734 (inactive) | 0.0484 (inactive) | 2.95 | 0.828 (inactive) | 0.226 | 0.684 | 0.288 | 0.0542
CC(C)N1CC=CC23O[C@@H]4C=CCCOC(=O)C4[C@H]2C(=O)N(CCCO)[C@@H]3C1=O (stereo not given in full) | 0.521 | -0.198 (inactive) | -0.861 (inactive) | -0.824 (inactive) | 2.1 | 2.83 (inactive) | -0.215 | -0.0322 | 0.236 | -0.226
NCCCCCCNC(=O)[C@@H]1C[C@@H]2C(=O)N[C@@H](CCCCN)C(=O)N2[C@@H]1c1ccc(O)cc1 | 1.44 | -0.171 (inactive) | 0.142 (inactive) | -1.38 (inactive) | 2.47 | 0.445 (inactive) | 0.362 | 0.367 | 0.549 | 0.217
CCOC(=O)C1=C[C@@H](C(C)(C)C)N(S(=O)(=O)c2ccc(C)cc2)[C@H]1c1cccc2ccccc12 | 0.735 | 2.23 (inactive) | 2.75 (inactive) | 2.97 (inactive) | 2.36 | -0.296 (inactive) | -0.034 | 0.171 | 1.09 | -0.0828
COc1cc(OC)c(C(O)C2C=CC3C(=O)N(Cc4ccccc4)C(=O)C3N2n2cnnc2)cc1Br (stereo not given) | 1.11 | -1.92 (inactive) | -1.73 (inactive) | 0.027 (inactive) | 2.89 | -1.21 (inactive) | 0.0208 | 0.404 | 1.07 | -0.0343
O=C(NCCN1CCOCC1)[C@@H]1c2ccccc2C(=O)N(C2Cc3ccccc3C2)[C@H]1c1ccc(CO)cc1 | 0.925 | -2.95 (inactive) | -0.534 (inactive) | -0.979 (inactive) | 3.2 | 1.78 (inactive) | -0.0145 | -0.398 | 0.123 | -0.214
CCOC(=O)C[C@H]1[C@H](OC(=O)c2ccc(C(=O)c3ccccc3)cc2)[C@@H](NC(=O)c2ccc3ccccc3n2)c2cc(OCCCO)ccc2N1C(=O)Cc1ccc(OC)cc1 | 0.517 | 1 (inactive) | 1.04 (inactive) | 0.949 (inactive) | 1.36 | -0.57 (inactive) | -0.157 | 0.842 | 0.312 | -0.206
CC(c1ccccc1)C(O)C1C=CC2C(=O)N(C)C(=O)C2N1Nc1ccccc1 (stereo not given) | 1.33 | 0.188 (inactive) | 0.669 (inactive) | 0.419 (inactive) | 2.99 | -0.689 (inactive) | 0.445 | -0.194 | 1.14 | 0.0849
CN1C2C=C(CCCO)C(C3C(=O)N(C(N)=O)C(=O)C32)C1C1CC1 (stereo not given) | -0.0255 | -0.163 (inactive) | -0.0516 (inactive) | -0.32 (inactive) | 0.0963 | -0.583 (inactive) | -0.0812 | -0.22 | -0.523 | -0.163
C=CCNC(=O)[C@@H]1[C@H]2C(=O)O[C@H](c3ccccc3)[C@H](c3ccccc3)N2[C@H](c2ccccc2OCCO)[C@@]12C(=O)Nc1ccc(C#CCC(C(=O)OC)C(=O)OC)cc12 | 1.45 | 1.13 (inactive) | 1.19 (inactive) | 3.72 (inactive) | 1.77 | -0.736 (inactive) | -0.366 | 0.0639 | 1.07 | -0.24
C=CC[C@@H](OC(=O)Nc1ccc(OC)cc1)c1ccc(O)c(F)c1 | 0.349 | -23.4 (active) | -20.3 (active) | -2.74 (inactive) | 2.09 | 0.92 (inactive) | -0.146 | -0.488 | -0.6 | -0.241
C=CC[C@@]1(C(=O)NCCCOC)N=C(c2ccc(OCCCO)cc2)O[C@@H]1c1ccccc1 | 1.24 | -3.84 (inactive) | -1.61 (inactive) | -0.725 (inactive) | 3.37 | 0.734 (inactive) | 0.211 | 0.0729 | -0.741 | 0.0353
CCCC[C@@H]1C[C@H]1[C@@H](NC(=O)c1cccs1)c1ccccc1C(F)(F)F | 0.72 | 0.0064 (inactive) | -1.94 (inactive) | 1.08 (inactive) | 3.12 | -0.0873 (inactive) | 0.0864 | -0.597 | 0.168 | 0.0695
CC(C)[Si]1(C(C)C)OCc2cc(-c3ccc(-c4ccc(Cl)c(Cl)c4)o3)nc(-c3ccccc3)c21 | -0.715 | 0.0932 (inactive) | -1.39 (inactive) | 0.265 (inactive) | -1.75 | -0.184 (inactive) | -0.0803 | -0.401 | -0.444 | -0.316
N#Cc1ccc(NN2C(C(O)c3ccc(Br)cc3)C=CC3C(=O)N(c4ccccc4)C(=O)C32)cc1 (stereo not given) | 0.751 | -1.16 (inactive) | -0.605 (inactive) | 0.297 (inactive) | 2.99 | -1 (inactive) | 0.145 | -0.146 | 1.01 | 0.233
COCCOC(=O)N1C(=O)[C@@]2(c3cc(C#CCCO)ccc31)[C@H](C(=O)Nc1nc3ccccc3s1)[C@H]1C(=O)O[C@H](c3ccccc3)[C@H](c3ccccc3)N1[C@@H]2c1ccc(O)cc1 | 1.54 | 1.32 (inactive) | 0.663 (inactive) | 2.23 (inactive) | 2.79 | 0.467 (inactive) | 0.027 | 0.797 | 1.03 | 0.152
COC(=O)[C@]1(CCS(=O)(=O)c2ccccc2)N=C(c2ccc(OCCCO)cc2)O[C@@H]1c1ccccc1N=[N+]=[N-] | 1.54 | 0.764 (inactive) | -2.44 (inactive) | 35.7 (active) | 3.23 | -1.29 (inactive) | 0.346 | 1.22 | 1.04 | 0.6
OCCCC1=CC(c2ccc(CN3CCCC3)cc2)N(Cc2cc3c(cc2Br)OCO3)CC1 (stereo not given) | 0.233 | -2.55 (inactive) | -1.35 (inactive) | -0.705 (inactive) | -0.692 | 0.497 (inactive) | 0.112 | 0.386 | -0.102 | 0.0617
COCCOC(=O)N1C(=O)[C@@]2(c3cc(C#CC4=CCCCC4)ccc31)[C@H](C(=O)Nc1nc3ccccc3s1)[C@H]1C(=O)O[C@H](c3ccccc3)[C@H](c3ccccc3)N1[C@@H]2c1ccc(O)cc1 | 1.55 | 0.128 (inactive) | -0.663 (inactive) | 0.364 (inactive) | 2.38 | 0.0627 (inactive) | -0.0823 | 1.21 | 1.07 | -0.0975
COC(=O)C1=CC(CCCO)=CC(c2cccs2)N(Cc2cccc(OC(F)(F)F)c2)C=C1C(=O)OC (stereo not given) | 1.57 | -1.07 (inactive) | -1.2 (inactive) | -1.45 (inactive) | 3.28 | 0.313 (inactive) | 0.0922 | 0.143 | 1.04 | 0.679
CCOC(=O)C[C@H]1[C@H](OC(=O)Cc2ccc3c(c2)OCO3)[C@@H](NC(=O)C2CCCCC2)c2cc(OCCCO)ccc2N1C(=O)c1ccccc1 | 1.05 | 0.193 (inactive) | -0.432 (inactive) | 0.36 (inactive) | 0.618 | 2.58 (inactive) | -0.248 | 0.0367 | 0.255 | -0.0452
COc1cc(NN2C(C(O)c3cc(OC)c(OC)c(OC)c3)C=CC3C(=O)N(C)C(=O)C32)cc(OC)c1OC (stereo not given) | 0.986 | -0.871 (inactive) | -0.724 (inactive) | -0.0522 (inactive) | 3.37 | -0.678 (inactive) | 0.16 | -0.112 | 1.06 | 0.08
COc1ccc([Si](C)(C)[C@@H]2[C@@H](CC(=O)N(CCO)Cc3ccccc3)O[C@]3(C(=O)N(Cc4cccc(N5CCCCC5=O)c4)c4ccccc43)[C@H]2C)cc1 | 1.42 | 1.42 (inactive) | -0.0344 (inactive) | 3.5 (inactive) | 2.38 | 1.02 (inactive) | 0.232 | 1.45 | 0.948 | -0.151
[N-]=[N+]=Nc1ccccc1C[C@@]1(C(=O)NCCN2CCOCC2)N=C(c2ccc(OCCCO)cc2)O[C@@H]1c1ccccc1N=[N+]=[N-] | 1.55 | -2.36 (inactive) | -14.1 (active) | -0.321 (inactive) | 3.19 | -0.485 (inactive) | 0.0672 | 0.325 | 0.811 | 0.0045
CCOC(=O)C[C@H]1[C@H](OC(=O)c2ccccc2-c2ccccc2)[C@@H](NC(=O)c2ccc3ccccc3c2)c2cc(OCCCO)ccc2N1C(=O)c1ccccc1 | 0.633 | 0.393 (inactive) | 0.379 (inactive) | 1.98 (inactive) | 0.683 | 0.356 (inactive) | -0.0916 | 0.554 | 0.564 | 0.342
[N-]=[N+]=NCc1ccccc1[C@H]1OC(c2ccc(OCCCO)cc2)=N[C@@]1(Cc1ccccc1N=[N+]=[N-])C(=O)NCC(O)CO (stereo not given in full) | 1.54 | -0.527 (inactive) | -0.451 (inactive) | 0.134 (inactive) | 3.52 | -0.221 (inactive) | 0.0511 | 0.0758 | 1.09 | 0.0201
CCCC=C(CCC)[C@@H](NS(=O)(=O)CC12CCC(CC1=O)C2(C)C)c1ccc(C(=O)OC)cc1 (stereo not given in full) | 0.788 | -0.723 (inactive) | -0.005 (inactive) | -0.909 (inactive) | 3.78 | 0.0623 (inactive) | 0.0672 | -0.132 | 0.408 | 0.471
CC1CC/C=C\[C@H]2OC34C=CCN(C(C)C)C(=O)[C@H]3N(CCO)C(=O)[C@@H]4C2C(=O)O1 (stereo not given in full) | -0.138 | 0.114 (inactive) | -0.486 (inactive) | 0.323 (inactive) | -0.021 | 1.48 (inactive) | -0.159 | -1.87 | -0.355 | -0.281
COCC(=C=CC[C@H](O)c1ccccc1OCCO)C[C@H](O)c1ccccn1 | 1.14 | 0.636 (inactive) | -0.422 (inactive) | -0.505 (inactive) | 3.35 | 0.723 (inactive) | -0.138 | 0.808 | -0.0439 | 0.122
C=CCNC(=O)[C@H]1[C@@H]2C(=O)O[C@@H](c3ccccc3)[C@@H](c3ccccc3)N2[C@@H](c2ccccc2OCCO)[C@]12C(=O)N(C(=O)OCCOC)c1ccc(C#CC3(O)CCCCCC3)cc12 | 1.56 | -0.22 (inactive) | -0.444 (inactive) | 4.93 (inactive) | 3.1 | 1.31 (inactive) | -0.0499 | 0.592 | 0.759 | -0.0455
